# Experimental data published in PubChem BioAssay AID493191 (Broad Institute, 2011).
# Among all 1,300 compounds or so, about 330 (25%) were called active. The rule behind the calls is not given here. The list is a sample of the results. Measured potencies and affinities stand elsewhere.
# Assay: growth inhibition of MALME3 cells – cell-based, CellTiter-Glo, cherry-picked, orthogonal assay for MITF inhibitor project, dose response (AID 493191)
# Conditions: MALME3 melanoma viability, CellTiter-Glo luminescence, 24 h; series mostly up to 35 µM
row,Structure (SMILES),outcome
1,Cc1ccc(C2CC(C(F)(F)F)n3nc(C(=O)NCc4c(C)nn(C)c4C)c(Cl)c3N2)cc1 (stereo not given),inactive
2,Cn1c(/C=C/c2ccc(Cl)cc2)nc2ccccc2c1=O,inactive
3,COc1cccc(-c2csc3ncnc(Sc4nnnn4C)c23)c1,inactive
4,Cc1ccc(-c2noc(CN3CCCCC3)n2)cc1,inactive
5,C=CCn1cccc(C(=O)Nc2ccc(C)c(Cl)c2)c1=O,inactive
6,O=C(Nc1ccc(N2CCOCC2)c(Cl)c1)c1cccc(F)c1,inactive
7,Cc1ccc2nc(NC(=O)CSCC(=O)OCC(=O)c3ccccc3)sc2c1,inactive
8,O=C(O)c1ccc(N/N=C/c2ccc3nccnc3c2)cc1,inactive
9,Clc1nccnc1N/N=C/c1ccc(Br)cc1,inactive
10,CCSC1(SCC)N=C(N)C2(C#N)C(c3ccc(F)cc3)C12C#N (stereo not given),inactive
11,O=C(COC(=O)c1ccc[nH]c1=O)Nc1ccc(N2CCCCC2)cc1,inactive
12,CCOc1ccc(-c2nnc(-c3cccs3)o2)cc1OCC,inactive
13,CCOC(=O)C1(Cc2cccc(OC)c2)CCCN(C(=O)CSC)C1 (stereo not given),inactive
14,COc1ccc(NC(C)C(=O)N/N=C/c2ccc([N+](=O)[O-])s2)cc1 (stereo not given),inactive
15,CCOc1ccc(NC(=O)CCC(=O)N/N=C/c2ccc([N+](=O)[O-])s2)cc1,inactive
16,O=C(/C=C\c1ccccc1)NCC(=O)N/N=C/c1ccc(O)cc1O,inactive
17,N/C(=N\OC(=O)c1cccc(F)c1)c1cccc([N+](=O)[O-])c1,inactive
18,Cc1onc(-c2ccccc2)c1C(=O)N/N=C/c1ccc([N+](=O)[O-])s1,inactive
19,O=C(Cc1ccccc1)NCC(=O)N/N=C/c1ccc([N+](=O)[O-])s1,inactive
20,COc1ccc(-c2csc(N(C)C(=O)c3ccco3)n2)cc1,inactive
21,COCCn1c(C)cc(C(=O)COC(=O)c2ccccc2Br)c1C,inactive
22,CC(/C=C1\SC(=O)N(CCCC(=O)O)C1=O)=C\c1ccccc1,inactive
23,CCN(Cc1ccc(OC)c(F)c1)C(=O)CCl,inactive
24,c1ccc(OCc2nc3ccccc3[nH]2)cc1,inactive

row,Structure (SMILES),outcome
1,N#CC1=C(c2ccccc2)/C(=C/c2ccccc2)OC1=O,inactive
2,Cc1cc(C=C2C(=O)c3ccccc3C2=O)c(C)n1-c1ccccc1,inactive
3,COc1cccc2c1C(=O)C=C(C)C2=O,inactive
4,O=C(O)c1ccccc1C(=O)Nc1ccc(Oc2cccc3ccccc23)cc1,inactive
5,Cc1ccc(N2C(=O)c3ccc(N)cc3C2=O)cc1C,inactive
6,COc1ccc(/C=N/Nc2cc(C)nc(-n3nc(C)cc3C)n2)c(OC)c1,inactive
7,O=C1CCC2S/C(=C/Nc3ccc(C(F)(F)F)cc3)C(=O)N12 (stereo not given),inactive
8,Cc1nc(C)c(C(=O)N/N=C/c2cc(Br)ccc2O)s1,inactive
9,CC(C)C(=O)NC(c1ccco1)c1ccc2cccnc2c1O (stereo not given),inactive
10,C=CCN=C1NN=C(c2ccc3c(c2)OCCO3)CS1,inactive
11,C=CCn1c(C)cc(C2=NNC(=NC(C)(C)C)SC2)c1C,inactive
12,COc1ccccc1NC(=O)c1cnc(SCC(=O)NCC2CCCO2)n(C)c1=O (stereo not given),inactive
13,Cc1nc(Sc2nnnn2C)c2c3c(sc2n1)CCC3,inactive
14,COCCNC(=O)/C(C#N)=C/c1cccc(/C=C(\C#N)C(=O)NCCOC)c1,inactive
15,CCOCCCNC(=O)/C(C#N)=C/c1ccc(Cl)c([N+](=O)[O-])c1,inactive
16,CCCOc1ccc(C(=O)Nc2ccc3c(c2)OCCO3)cc1,inactive
17,CC1CCCC(NC(=O)NC(=O)CCl)C1C (stereo not given),inactive
18,CCCc1ccc(-c2ccc(/C=C/C(=O)O)cc2)nc1,inactive
19,COc1cc(OC)cc(C(=O)N[C@H](C(=O)Nc2nc3ccccc3[nH]2)C(C)C)c1,inactive
20,CCCCNc1nc(=S)n(-c2ccccc2)c(C)c1C(C)=O,inactive
21,Cc1cc(Br)ccc1OCc1nc(-c2cccnc2)no1,inactive
22,CC(=O)COc1ccc2cc(-c3ccccc3)c(=O)oc2c1,inactive
23,CCOC(=O)c1cc(-c2ccc(OC)cc2)n[nH]1,inactive
24,COc1ccc(Cn2c(-c3ccc(C)cc3)c[n+]3ccccc23)cc1,inactive

row,Structure (SMILES),outcome
1,CC(=O)N(c1nnc(-c2cccc(C)c2)s1)C1CCCC1,inactive
2,O=C(Nc1ccc2nc(-c3ccccc3)[nH]c2c1)c1ccco1,inactive
3,Cc1cccc(NC(=O)Cc2ccc(Br)cc2)n1,inactive
4,C/C(=N\NC(=O)Cc1ccc(Cl)cc1)c1ccccn1,inactive
5,CC(=NNc1nc2ccccc2o1)c1cc2ccccc2cn1,inactive
6,NCCCNc1nc(N)c([N+](=O)[O-])c(NC2CCCCC2)n1,inactive
7,CC(=O)c1ccc(N/C=C/C(=O)c2ccc(Br)cc2)cc1,inactive
8,COc1ccc(NC(=O)c2scc(S(=O)(=O)C(C)C)c2N)cc1,inactive
9,C/C(=N\NC(=O)C(c1ccccc1)c1ccccc1)c1ccccn1,inactive
10,CCOC(=O)C1(Cc2ccccc2)CCCN(CCCn2cccn2)C1 (stereo not given),inactive
11,Cc1csc(N/N=C/c2ccc([N+](=O)[O-])cc2)n1,inactive
12,CN(C)S(=O)(=O)c1ccc(-c2csc(N/N=C/c3ccco3)n2)cc1,inactive
13,COC(=O)c1ccc(/C=C(\C#N)C(=O)NC(C)c2ccccc2)cc1 (stereo not given),inactive
14,COc1ccc(/C=C2\SC(=O)N(CCCC(=O)Nc3cc(Cl)ccc3C(=O)O)C2=O)cc1,inactive
15,c1cc(CSc2nnc(-c3ccc4c(c3)OCO4)o2)ccn1,inactive
16,COc1ccc2c(C)nc(Nc3nc(-c4ccccc4)cc(=O)[nH]3)nc2c1,inactive
17,O=C(Nc1cc2c(cc1Cl)OCCO2)c1ccco1,inactive
18,Nc1nnnn1/N=C/C(Br)=C/c1ccccc1,inactive
19,Cc1cc(C)nc(S/C=C/C(=O)c2ccccc2F)n1,inactive
20,Cn1nc([N+](=O)[O-])nc1S(C)(=O)=O,inactive
21,CN(C)c1ccc(CNc2ccccn2)cc1,inactive
22,COC(=O)c1ccc(/C=N/Nc2nc(C)c(C)s2)cc1,inactive
23,O=C(CCNc1ccccc1)c1ccc2c(c1)OCO2,inactive
24,CC1=NOC(=O)/C1=C\c1ccc(-c2cccc(Cl)c2)o1,inactive

row,Structure (SMILES),outcome
1,COc1cc2ccccc2cc1C(=O)Nc1ccc(N2CCN(C)CC2)cc1,inactive
2,CCC1CCCCN1CCCNC(=O)c1cn(CC)c2ccc(S(=O)(=O)N(C)C3CCCCC3)cc2c1=O (stereo not given),inactive
3,COc1ccc(NC(=O)C2COc3ccccc3O2)cc1 (stereo not given),inactive
4,Cc1c(C(=O)N(CCO)Cc2ccccc2)oc2c(F)cccc12,inactive
5,O=C(O)CSCC(=O)Nc1ccc(C2CCCCC2)cc1,inactive
6,CC(C)OC(=O)CSc1nc2cc3c(cc2cc1C#N)OCO3,inactive
7,Cc1nn(-c2ccccc2Cl)c(Cl)c1/C=N/Nc1cccc(C(=O)O)c1,inactive
8,N#Cc1cc2c(nc1SC1CC(=O)N(c3ccccc3)C1=O)CCC2 (stereo not given),inactive
9,CCSc1ccccc1C(=O)n1nnc2ccccc21,inactive
10,COc1ccc(/C=C/c2cc(C(F)(F)F)on2)cc1,inactive
11,Cc1[nH]nc(Nc2ccc(Br)cc2)c1[N+](=O)[O-],inactive
12,CCCCNC(=O)Nc1ccc(C2SCCS2)cc1,inactive
13,Cc1ccccc1-n1ncc2c([N+](=O)[O-])cc([N+](=O)[O-])cc21,inactive
14,COc1ccc(COC(=O)c2cc([N+](=O)[O-])ccc2N2CCOCC2)cc1F,inactive
15,CCN1CCc2c(sc(NC(=O)c3ccc(S(=O)(=O)N4CCCC4)cc3)c2C(=O)NC)C1,inactive
16,COc1ccc2nc(C)cc(SCC(=O)N/N=C/c3ccc(O)cc3O)c2c1,inactive
17,COc1ccc(-c2nc(-c3ccncc3)no2)cc1OC,inactive
18,COc1ccc(/C=N/Nc2ccccn2)cc1OC,inactive
19,COc1ccc(-c2cc(-c3ccccc3O)[nH]n2)cc1OC,inactive
20,O=C(Nc1nc2cc3c(cc2s1)OCO3)C1=COCCO1,inactive
21,Cc1c(C#N)c(NC(=O)CCl)n(Cc2ccc(F)cc2)c1C,inactive
22,C=CCn1c(C)cc(C(=O)Cn2ncc(Cl)c(Cl)c2=O)c1C,inactive
23,O=C(CCC(=O)c1ccc[nH]1)c1ccc(Cl)cc1,inactive
24,Nc1nc2n[nH]nc2c(=O)[nH]1,inactive

row,Structure (SMILES),outcome
1,CC(C)c1ccc(/C=C2\SC(=S)N(CCC(=O)N3CCCCC3CCO)C2=O)cc1 (stereo not given),inactive
2,CSc1nc(N)n2nc(-c3ccccc3)cc2n1,inactive
3,O=C(Nc1ccc2c(c1)OCCO2)c1ccoc1,inactive
4,Cc1ccc(-c2noc(-c3ccno3)n2)cc1,inactive
5,CC(=C/c1ccco1)/C=N/N1CCN(c2ccccc2)CC1,inactive
6,COC(=O)C1=C(CN2CCCc3ccccc32)NC(=O)NC1c1ccc(F)cc1 (stereo not given),inactive
7,COc1ccc2nc(C)cc(NCc3cccc(C(F)(F)F)c3)c2c1,inactive
8,O=C(CSCC(=O)Nc1ccccc1)N/N=C/c1c(O)ccc2ccccc12,inactive
9,O=C(CNc1ccc2ccccc2c1)N/N=C/c1ccc([N+](=O)[O-])o1,inactive
10,O=[N+]([O-])c1cccc(/C=N/Nc2ncc(Br)cn2)c1,inactive
11,Cc1cc2oc(=O)cc(C)c2cc1NC(=O)CCC(=O)O,inactive
12,C=CCSC(=S)NC1CCS(=O)(=O)C1 (stereo not given),inactive
13,CCOC(=O)COc1ccc2ccccc2c1/C=C/[N+](=O)[O-],inactive
14,N/C(CS(=O)(=O)c1ccccn1)=N\OC(=O)c1ccccc1Cl,inactive
15,O=C(O)/C=C/C(=O)c1ccc2c(c1)CCc1ccccc1-2,inactive
16,C=CCN1C(=O)S/C(=C\c2ccc(N3CCOCC3)cc2C)C1=O,inactive
17,CC(=O)Nc1cccc(-c2nnc(-c3ccccc3)o2)c1,inactive
18,CC(=O)Nc1ccc(-c2nc3ccccc3o2)cc1,inactive
19,COc1cccc(/C=N/NC(=O)CN2CC(c3ccccc3)CC2=O)c1OC (stereo not given),inactive
20,c1ccc(Cc2cc(-c3ccccc3)on2)cc1,inactive
21,Cc1ccc(NC(=O)c2ccccc2)cc1,inactive
22,COc1ccc(NC(=O)NC(=O)c2ccccc2)cc1,inactive
23,O=C(Nc1ccc(Cl)cc1)Nc1cccc(C(=O)O)c1,inactive
24,Cc1ccc(C(=O)Nc2cnc3ccccc3c2)cc1,inactive
